# S2 tox: viability counter-screen for ATXN expression inhibitors | 400,000 tested, 0.49% active | S2 cells (HEK-293 line with an ATXN2-luciferase reporter) viability, CellTiter-Fluor protease fluorescence, 24 h | Potency, µM (titrated, usually from 56.7 µM), most hits filed as cytotoxic; further: nearly all actives have a fitted effect of over 40% in size
# A549 viability: kills or reduces viability of A549 cells in Nrf2 counter-screen. A549 ARE-Fluc cells, CellTiter-Fluor viability, 18-24 h. Potency, µM (titrated, usually from 46 µM), without a hit: at the top dose activity change, negative = cytotoxicity, hits mostly inhibitors. 390,000 tested, 0.16% active. AID 504648; further: on the % scale 0 is the no-effect control and ±100 the full control effect
#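 A549 ARE_Fluc cells in 5% FBS OPTI-MEM were exposed to compounds in concentration-response for 18-24 h at 37 deg C. Viability was read by CellTiter-Fluor fluorescence (Ex 405/Em 525) after 30 min, before the luciferase read.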
# Nrf2 ARE act: Nrf2 pathway activation; AREc32 ARE-luciferase reporter (MCF7-derived line), luminescence, 24 h; Potency, µM (top dose mostly 46.1 µM), for inactives: at the top dose activation, most hits filed as activators; 410,000 tested, 0.31% active; further: % of control where 0% means no effect; nearly all actives have a fitted effect of over 65% in size
#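 Nrf2 activation is followed as ARE-luciferase induction in the AREc32 line after one day of compound treatment; luminescence is read with Steady-Glo.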
# ATXN2 expr inh: reduces ATXN2 reporter expression in HEK-293 cells | HEK-293 ATXN2-luciferase reporter, luminescence, 24 h | Potency, µM (series often up to 57 µM), for inactives: top-dose activity change, negative = inhibition, actives largely listed as inhibitors | 360,000 tested, 0.72% active | AID 1745845; further: on the % scale 0 is the no-effect control and ±100 the full control effect; nearly all actives have a fitted effect of over 55% in size
#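 ATXN2-luciferase reporter cells (luciferase flanked by upstream and downstream ATXN2 gene portions) were treated 24 h at 37 °C with compounds at up to 57 uM. SteadyGlo luminescence gave expression; GF-AFC fluorescence gave viability.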
# Nrf2 inh: Nrf2 pathway inhibition; Potency, µM (doses to about 46 µM), for inactives: at the top dose activity change, negative = inhibition, most hits filed as inhibitors; 360,000 tested, 2.1% active; A549 ARE-Fluc reporter, luciferase luminescence, 18-24 h; further: on the % scale 0 is the no-effect control and ±100 the full control effect; nearly all actives have a fitted effect of over 60% in size
#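 Reporter: ARE-Fluc in A549. Exposure: 18-24 h, 37 °C, 5% CO2, 5% FBS OPTI-MEM. Readouts: fluorescent cytotoxicity (CellTiter-Fluor), then luminescent Nrf2 signal after BugLite.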
# The depositor's hits bear a star; i = inactive; ? = inconclusive; . = no result shown; [ ] = dose if it differs, or a comment. Only some compounds are listed: those with a hit (about 2.9% of all), similar ones and a draw of the others. The call rests on the fitted dose curve; in most records, active means well fitted curve in the direction sought with a large enough effect; inconclusive means small, poorly fitted or top-dose-only effect, or another doubt; inactive means no such curve, though single readings can be large; an effect the other way counts as inactive or inconclusive. Potency means the concentration at half of the fitted maximal effect.
SMILES,S2 tox,A549 viability,Nrf2 ARE act,ATXN2 expr inh,Nrf2 inh
COc1ccc(C2Nc3ccccc3C(=O)N2Cc2ccccc2)cc1COc1cccc(Cl)c1 (stereo unspecified),.,3%,.,.,-12%
CN(C)c1cc[n+](CC(=O)c2ccc(-c3ccccc3)cc2)cc1,i,-20%,0%,2.8µM*,?
C=COCCCNc1ncnc2sc(-c3ccccc3)cc12,?,-16%,0%,0%,13µM*
COc1ccc(Cl)cc1C(=O)O/N=C(\N)c1ccc(Cl)cc1,i,4%,7.9µM*,39%,?
O=C(N/N=C/c1c[nH]c2ccccc12)c1cccc([N+](=O)[O-])c1,i,2%,7%[9.22 µM],7%,5%
CCOc1ccc(CCNC(=O)c2cc3c(-c4ccccc4F)nn(C)c3s2)cc1,?,-1%,0%,2%,-12%
CC(=O)N1CCc2cc(S(=O)(=O)Nc3ccc(C)c(C)c3)ccc21,.,-5%,.,.,15µM*
C[C@H](O)C#Cc1ccc2c(c1)O[C@@H](CN(C)Cc1ccc(-c3ccccc3)cc1)[C@H](C)CN([C@@H](C)CO)S2(=O)=O,16µM*,.,-4%,20µM*,.
COC(=O)c1cc(CSc2nc3ccc(C)cc3[nH]2)oc1C,i,-3%,2%,-19%,21µM*
N#Cc1ccccc1NC(=O)c1cc2c(=O)n3ccccc3nc2s1,i,7%,0%,-6%,8%
COc1ccc(NC(=O)Nc2cc(C)ccn2)cc1,i,1%,-1%,-26%,?
Cc1ccc(-n2c(Cl)c(Cl)nc(Cl)c2=O)cc1,.,?,-2%,5.3µM*,?
CC(C)(C=O)C1=CC(=O)c2ccccc2C1=O,.,1%,0%,16µM*,-30%
Cc1ccc(NC(=O)c2ccco2)c([N+](=O)[O-])c1,i,-1%,11µM*,-16%[11.3 µM],93%
O=C(NC1CCN(Cc2ccccc2)CC1)c1cccc(S(=O)(=O)Nc2ccc(Br)cc2)c1,?,-16%,4%,-17%,?
CS(=O)(=O)c1nc(-c2ccccc2)cc(C(F)(F)F)n1,.,?,?,?,23µM*
O=C(COc1ccccc1[N+](=O)[O-])NNC(=O)Nc1cccc2ccccc12,?,-4%,14µM*,.,?
CCOC(=O)c1ccc(NC(=O)c2cc3c(n(-c4ccc(C)cc4)c2=O)CC(C)(C)CC3=O)cc1,i,10%,0%,5%,5%
O=C(O)CCCCCN1C(=O)/C(=C/c2cn(-c3ccccc3)nc2-c2cccs2)SC1=S,?,?,10%,-30%,?
CCC(C)NC(=O)c1ccccc1NC(=O)C1CCN(S(=O)(=O)Cc2ccccc2)CC1 (stereo unspecified),i,2%,0%,-1%,-22%
Cc1ccc(CNC(=O)C(=O)NCCC2CCCCN2S(=O)(=O)c2ccc(C)cc2)cc1 (stereo unspecified),i,9%,4%,-11%,?
Cc1c(C(=O)Nc2ccc(F)cc2)oc2ccc(S(=O)(=O)N3CC(C)CC(C)C3)cc12 (stereo unspecified),i,-15%,0%,-15%,7.3µM*
CN(c1ccc(Cl)cc1)S(=O)(=O)c1nnc(NC(=O)C2CCCCC2)s1,.,-1%,3%,.,17%
Cc1cccc(-c2cnc(C)nc2C2CCCN(C(=O)c3cccc(Cn4cccn4)c3)C2)c1 (stereo unspecified),i,.,.,.,.
COc1cccc(CNC(=O)c2c(OC)cc(=O)n3c2CCN(C(=O)C2=C(C)OCCO2)CC3)c1,i,.,.,.,.
N#Cc1ccc(NC(=O)Nc2ccccc2Br)c2n[nH]nc12,.,.,.,8%,.
Cc1cccc(COC[C@H](Cc2ccccc2)N2CCN(C(=O)c3cccc(C)c3)CCC2=O)c1,25µM*,.,-1%,-27%,.
N/C(=N\OC(=O)c1ccc2ccccc2c1)c1ccccn1,i,2%,0%,11µM*,?
Cc1sc2nc(C(C)C)nc(SCC(=O)N3CCN(C(=O)c4ccco4)CC3)c2c1C,.,9%,2%,32µM*,?

# Screens from PubChem.
